According to PubChem BioAssay AID686978 (National Center for Advancing Translational Sciences (NCATS), 2013):
Screen size: about 420,000 compounds; about 64,000 (15%) were called active. Roughly 27% stayed inconclusive and do not appear here. Calls follow the shape of the dose curve; as a rule, active = well fitted inhibition curve with a large enough effect; inconclusive = small, poorly fitted or top-dose-only effect; inactive = flat fitted curve, though single readings scatter. These entries were drawn from the full list.

Assay: qHTS for Inhibitors of human tyrosyl-DNA phosphodiesterase 1 (TDP1): qHTS in cells in absence of CPT; also: nearly all actives have a fitted effect of over 55% in size
Settings: DT40 Tdp1-/- hTDP1 cells, no CPT, ATP luminescence, 48 h; activity change, negative = growth inhibition: at 46.2 µM (top of the series)
Procedure, shortened: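 A cellular qHTS used chicken DT40 cells lacking endogenous Tdp1 but carrying stably transfected human TDP1. Compounds were applied without camptothecin, and cell growth kinetics were judged by ATP-dependent luminescence after ≥48 hr.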
% is scaled to controls: 0 for no effect and ±100 for the full control effect; potency is read from the fitted curve at half-maximal effect.

Compound	activity change, negative = growth inhibition	Potency
CC1(C)C=Cc2c(ccc(C(=O)/C=C/c3ccccc3)c2O)O1	–	8.91 µM (active)
CCCC[C@@H]1CN=C(N)N1CCc1cccc(F)c1	–	5.8 µM (active)
Cc1nc2cc(NCc3cccs3)ccc2n1C	0.0187% (inactive)	–
Cc1ccc(NC(=O)c2nc(S(=O)(=O)Cc3cccc(C)c3)ncc2Cl)cc1	–	0.651 µM (active)
Cc1ccc(-c2cc(-c3coc4ccccc4c3=O)c3c(n2)-c2cc(Cl)ccc2OC3)cc1	-9.37% (inactive)	–
CC(C)C(c1nnnn1CCc1ccccc1)N1CCN(C(=O)c2ccco2)CC1 (centres undefined)	-16% (inactive)	–
CNC(=S)N/N=C/c1ccc(N2CCOCC2)s1	–	3.26 µM (active)
COC(=O)c1ccc(CNC(=O)c2ccc3oc(C(C)C)nc3c2)cc1	-23% (inactive)	–
CN(C)c1ccc(CNC(=O)CN2C(=O)COc3ccc(S(=O)(=O)N4CCCC4)cc32)cc1	7.19% (inactive)	–
C=CCn1c(N)cc(=O)nc1SCC(=O)Nc1cccc2ccccc12	-7.69% (inactive)	–
CCOC(CNC(=O)C(=O)NCC(c1ccco1)N1CCN(c2ccc(OC)cc2)CC1)OCC (centres undefined)	11.3% (inactive)	–
COC(=O)c1ccc(CSc2ccc(S(=O)(=O)N3CCCCC3)cn2)cc1	-4.95% (inactive)	–
COc1ccc(NC2CC(=O)N(C)C2=O)cc1 (centres undefined)	-6.54% (inactive)	–
CC1OC(OCC2OC(Oc3c(-c4ccc(O)c(O)c4)oc4cc(O)cc(O)c4c3=O)C(O)C(O)C2O)[C@@H](O)C(O)C1O (some centres undefined)	14.4% (inactive)	–
CNS(=O)(=O)c1cccc(C(=O)NCC2CCCCC2)c1	20% (inactive)	–
CC(C)(C)C1CCC(OC(=O)CCC(=O)Nc2ccccc2)CC1 (centres undefined)	-2.86% (inactive)	–
CCCCNC(=O)c1nc(C2CCN(S(=O)(=O)c3ccc(F)c(F)c3)CC2)oc1-c1cccc(C(F)(F)F)c1	2.36% (inactive)	–
O=C1CC[C@@H](C(=O)N2CSC[C@@H]2C(=O)Nc2ccc(C(F)(F)F)cc2)N1	-23.9% (inactive)	–
O=C(COc1ccccc1)Nc1ccc(C(=O)N2CCCC2)cc1	22.5% (inactive)	–
O=C(CN1CCCC1)Nc1sc2c(c1C(=O)Nc1ccccc1)CCCC2	-23.3% (inactive)	–
CCc1ccccc1OCCSc1nc(-c2cccs2)nc2cc(=O)[nH]n12	-27.3% (inactive)	–
CCOC(=O)CC1=CC(=O)Nc2ccccc2N1	-11.6% (inactive)	–
Cc1nc(CN2CCN(C(=O)CCc3nnc(Cc4c[nH]c5ccccc45)o3)CC2)cs1	-10.5% (inactive)	–
CCCCN1C(=O)C(=O)N(CC(=O)Nc2cccc(C(C)=O)c2)C1=O	12.5% (inactive)	–
CC(=O)N1N=C(c2ccncc2)OC1(Cc1ccccc1)Cc1ccccc1	–	8.2 µM (active)
O=C(Nc1ccon1)c1nc[nH]c1C(=O)NCc1ccccc1	-23.3% (inactive)	–
Cc1ccc(CSc2nc3ccsc3c(=O)n2CCC(C)C)cc1	–	23.1 µM (active)

Compound	activity change, negative = growth inhibition	Potency
CC1CN(S(=O)(=O)c2ccc(C(=O)NN3CCN(C)CC3)cc2)CC(C)O1 (centres undefined)	4.66% (inactive)	–
CCn1nnc(NC(=O)c2cc(Cl)c(OC)c(Cl)c2)n1	-21.1% (inactive)	–
COc1cccc(NC(=O)CS(=O)(=O)c2cn(CC(=O)N3CCOCC3)c3ccccc23)c1	0.349% (inactive)	–
Cc1ccc2nc(-c3ccccc3)cc(C(=O)O)c2c1	3.48% (inactive)	–
CCOc1ccc(N(CC)S(=O)(=O)N2CCCC(C(=O)NCc3ccc(SC)cc3)C2)cc1 (centres undefined)	–	20.6 µM (active)
O=C(CN1CCSCC1)N/N=C/c1ccc(F)cc1	-12.8% (inactive)	–
CC(C)(C)NC(=O)NC(=O)COC(=O)Cc1ccc(Cl)cc1Cl	-0.501% (inactive)	–
Cc1cc(C)c(S(=O)(=O)c2cc(F)ccc2C)c(=O)[nH]1	-0.186% (inactive)	–
CC(=O)Nc1cc(-c2ccc(N3CCN(C)CC3)cc2)cn2c(-c3ccc(F)cc3)cnc12	–	4.61 µM (active)
CCCN(CCC)CCNC(=O)c1ccc2c(c1)NC(=O)C(CS(=O)(=O)Cc1cccc(Br)c1)N2 (centres undefined)	-13.6% (inactive)	–
CCCc1cc(=O)oc2c(C)c(O)c(CN3CCCCC3)cc12	-0.456% (inactive)	–
CC(=O)c1ccc(N2CCN(C(=O)C3CCN(S(=O)(=O)c4ccc5c(c4)CC(C)N5C(=O)C4CC4)CC3)CC2)cc1 (centres undefined)	–	4.11 µM (active)
CCOc1ccc(C(=O)NCCCN2CCCC2=O)cc1	-1.06% (inactive)	–
CCC(=O)N1CCCc2ccccc21	3.1% (inactive)	–
Cc1cc(-c2ccnc(-n3ncc(C(=O)NC(C)(C)CO)c3C3CC3)n2)c(C)s1	–	23.1 µM (active)
COc1ccc(C(=O)OCC(=O)Nc2ccc3[nH]c(=O)[nH]c3c2)c(OC)c1OC	-5.45% (inactive)	–
CCC(C)Nc1oc(-c2ccc(COc3ccc(Cl)cc3)o2)nc1C#N (centres undefined)	–	23.1 µM (active)
CCC(Sc1nc2n[nH]c(C)c2c(=N)n1-c1ccccc1Cl)C(=O)N(CC)CC (centres undefined)	–	16.4 µM (active)
CC1(C(=O)NCc2ccccc2)CSCC(=O)N1CCCn1ccnc1 (centres undefined)	23.5% (inactive)	–
O=c1nc(NO)ccn1C1CCCO1 (centres undefined)	-7.86% (inactive)	–
CCC(C)N(C(=O)COC(=O)C1C(C(=O)OC)=C(C)NC(C)=C1C(=O)OC)C1CCS(=O)(=O)C1 (centres undefined)	18.7% (inactive)	–
CCCc1nc2ccccc2c(C(=O)OCc2nnc(-c3cc(OC)c(OC)c(OC)c3)o2)c1CC	–	23.1 µM (active)
COc1cc(OC)c(N(C)C(=O)c2cc3c(=O)oc4ccccc4c3s2)cc1Cl	-0.861% (inactive)	–
CCC1(CC)NC(=O)N(CC(=O)OCC(=O)NC(=O)c2ccccc2)C1=O	2.28% (inactive)	–
O=C(NCc1cccnc1)c1ccccc1NC(=O)c1c(F)cccc1F	8.82% (inactive)	–
COc1ccc(OC)c(NC(=O)C2CCCN2S(=O)(=O)c2cccc3nsnc23)c1 (centres undefined)	-11.2% (inactive)	–
O=C(CCSCCc1ccccn1)Nc1nccs1	-24.1% (inactive)	–
